Drawing on PubChem BioAssay (NCATS), this text covers Potency for 13 compounds.

Inconclusive results are not listed. Active and inactive are the calls of the source. Unless noted, calls follow the shape of the dose curve; as a rule, active = well fitted inhibition curve with a large enough effect; inconclusive = small, poorly fitted or top-dose-only effect; inactive = flat fitted curve, though single readings scatter.

For one assay, the system named is 3D7. Put plainly: qHTS profiling for inhibitors of Plasmodium falciparum proliferation (AID 504749). Also: nearly all actives have a fitted effect of over 60% in size. Also: potency is read from the fitted curve at half-maximal effect. The following applies: P. falciparum in erythrocytes, SYBR Green DNA, 72 h; series mostly up to 28.7 µM. In a few lines:
(§1)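 Readout was DNA-dye fluorescence from lysed cultures, ex 485/em 535 nm. Parasitized red cells had grown 72 h with compound; data scaled between 0.29 uM artemisinin and DMSO wells and corrected using vehicle-only plates.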

For another assay, the system named is AA1029. Described as above. To be noted: P. falciparum in erythrocytes, SYBR Green DNA, 72 h; series mostly up to 28.7 µM. Summed up: as §1
Another assay has as its system CP185. The description is as above. To be noted: P. falciparum in erythrocytes, SYBR Green DNA, 72 h; series mostly up to 28.7 µM. In a few lines: as §1
The next assay deals with CP238. Described as above. To be noted: P. falciparum in erythrocytes, SYBR Green DNA, 72 h; series mostly up to 28.7 µM. Summed up:
as §1

Another assay has as its system CP260. The assay is described as above. The following applies: P. falciparum in erythrocytes, SYBR Green DNA, 72 h; series mostly up to 28.7 µM. Summed up:
as §1

Another assay deals with CP266. The assay is described as above. To be noted: P. falciparum in erythrocytes, SYBR Green DNA, 72 h; series mostly up to 28.7 µM. Summed up: as §1
The subject of the next assay is CP268. The description is as above. The following applies: P. falciparum in erythrocytes, SYBR Green DNA, 72 h; series mostly up to 28.7 µM. Summed up:
as §1

A further assay concerns CP269. The description is as above. The following applies: P. falciparum in erythrocytes, SYBR Green DNA, 72 h; series mostly up to 28.7 µM. Summed up:
as §1

In the next assay the test system is CP329. The description is as above. To be noted: P. falciparum in erythrocytes, SYBR Green DNA, 72 h; series mostly up to 28.7 µM. In a few lines: as §1
The subject of another assay is DIV14. The assay is described as above. To be noted: P. falciparum in erythrocytes, SYBR Green DNA, 72 h; series mostly up to 28.7 µM. In a few lines:
as §1

In the next assay the test system is DIV17. The assay is described as above. To be noted: P. falciparum in erythrocytes, SYBR Green DNA, 72 h; series mostly up to 28.7 µM. Summed up: as §1
The subject of the next assay is DIV30. The description is as above. To be noted: P. falciparum in erythrocytes, SYBR Green DNA, 72 h; series mostly up to 28.7 µM. In a few lines: as §1
For a further assay, the system named is FAB9. Described as above. The following applies: P. falciparum in erythrocytes, SYBR Green DNA, 72 h; series mostly up to 28.7 µM. Summed up:
as §1

In another assay the test system is HB3. Described as above. The following applies: P. falciparum in erythrocytes, SYBR Green DNA, 72 h; series mostly up to 28.7 µM. In a few lines:
as §1

For the next assay, the system named is ICS. The description is as above. To be noted: P. falciparum in erythrocytes, SYBR Green DNA, 72 h; series mostly up to 28.7 µM. In a few lines: as §1
A further assay relates to N140. The assay is described as above. To be noted: P. falciparum in erythrocytes, SYBR Green DNA, 72 h; series mostly up to 28.7 µM. In a few lines:
as §1

Another assay relates to P93_24. The assay is described as above. To be noted: P. falciparum in erythrocytes, SYBR Green DNA, 72 h; series mostly up to 28.7 µM. In a few lines:
as §1

A further assay has as its system PAD. Described as above. The following applies: P. falciparum in erythrocytes, SYBR Green DNA, 72 h; series mostly up to 28.7 µM. In a few lines: as §1
Another assay relates to CP262. The description is as above. The following applies: P. falciparum in erythrocytes, SYBR Green DNA, 72 h; series mostly up to 28.7 µM. Summed up: as §1
Assay [1] addresses 3',5'-cyclic-AMP phosphodiesterase 4B (Homo sapiens) (UniProt Q07343). Briefly: qHTS Assay for Inhibitors of PDE-IV (AID 607; active = well fitted activation curve with a large enough effect in the main read-out, with a control signal flat, not every such curve was filed as active). In a few lines:
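Cell-based read-out of cAMP via a modified cyclic nucleotide-gated channel and membrane potential dye (535/590 nm) in HEK293 cells expressing PDE4 endogenously. Compounds tested up to 22.9 uM final; 100 uM RO 20-1724 reference.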
In general terms: Quantitative high-throughput screening tests each substance at several concentrations.

Sequence of 3',5'-cyclic-AMP phosphodiesterase 4B (Homo sapiens) (Q07343 whole entry, looked up): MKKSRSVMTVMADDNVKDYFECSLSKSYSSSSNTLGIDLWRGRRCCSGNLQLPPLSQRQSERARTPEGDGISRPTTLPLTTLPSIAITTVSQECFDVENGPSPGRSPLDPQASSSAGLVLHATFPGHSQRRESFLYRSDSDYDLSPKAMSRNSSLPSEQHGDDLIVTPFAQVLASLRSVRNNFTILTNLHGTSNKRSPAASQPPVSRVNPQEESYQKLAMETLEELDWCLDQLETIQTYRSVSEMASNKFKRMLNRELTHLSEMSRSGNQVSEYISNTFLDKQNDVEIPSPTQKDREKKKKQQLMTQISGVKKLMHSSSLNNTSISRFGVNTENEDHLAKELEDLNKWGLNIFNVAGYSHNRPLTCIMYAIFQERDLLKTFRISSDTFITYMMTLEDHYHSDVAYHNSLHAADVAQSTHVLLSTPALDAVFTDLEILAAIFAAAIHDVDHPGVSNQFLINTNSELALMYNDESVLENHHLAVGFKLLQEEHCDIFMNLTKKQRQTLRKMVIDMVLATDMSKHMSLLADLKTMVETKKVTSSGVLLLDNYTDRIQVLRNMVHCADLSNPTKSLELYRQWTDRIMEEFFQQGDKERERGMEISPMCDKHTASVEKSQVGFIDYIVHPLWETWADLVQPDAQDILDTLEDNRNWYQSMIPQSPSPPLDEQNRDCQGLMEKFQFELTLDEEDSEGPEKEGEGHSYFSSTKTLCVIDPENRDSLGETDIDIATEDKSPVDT

On to `CO[C@H]1/C=C/O[C@@]2(C)Oc3c(C)c(O)c4c(O)c(c(/C=N\N5CCN(C6CCCC6)CC5)c(O)c4c3C2=O)NC(=O)/C(C)=C\C=C\[C@H](C)[C@H](O)[C@@H](C)[C@@H](O)[C@@H](C)[C@H](OC(C)=O)[C@@H]1C`, for which the Potency with 3D7 is 1.26 µM (active); in the assay on AA1029 it was 1.26 µM (active); in the assay with CP185, 1.58 µM (active); in the assay with CP238, 2.24 µM (active); with CP260 it was 1 µM (active); with CP266, 6.01 µM (active). Moreover, the Potency is 3.79 µM (active) with CP268; 3.38 µM (active) in the assay with CP269; 4.78 µM (active) in the assay on CP329; 0.675 µM (active) in the assay on DIV14; 0.601 µM (active) in the assay with DIV17; 0.849 µM (active) in the assay with DIV30. In addition, the Potency is 10 µM (active) in the assay on FAB9; 0.794 µM (active) in the assay on HB3; 0.112 µM (active) in the assay on ICS; 0.141 µM (active) in the assay on N140; 0.355 µM (active) in the assay on P93_24; 0.199 µM (active) with PAD.
With `CN1C(=O)CCC1c1cccnc1` (stereo not given), the Potency entry in the assay with CP262, in the assay with CP266, in the assay with CP268, in the assay on CP269, in the assay on CP329 and with DIV14 was “inactive” each time. Also, the Potency entry in the assay on DIV17 and with DIV30 was “inactive” throughout.
For `CN=C(N)NCCCC(N)C(=O)O` (stereo not given), the Potency entry with CP262, in the assay with CP266, with CP268, with CP269, in the assay on CP329 and with DIV14 was “inactive” in each case. The Potency result with DIV17 and in the assay with DIV30 was “inactive” throughout.
Regarding `CC(C)C[C@H]1C(=O)N2CCCC2[C@]2(O)O[C@](NC(=O)[C@@H]3C=C4c5cccc6[nH]c(Br)c(c56)C[C@H]4N(C)C3)(C(C)C)C(=O)N12` (stereo not given in full), the Potency in the assay on 3D7 was 3.98 µM (active); in the assay with AA1029, 3.55 µM (active); in the assay on CP185, 11.2 µM (active); in the assay with CP238, 10 µM (active); in the assay with CP260 it was 1.58 µM (active); in the assay on CP262, 8.49 µM (active). In addition, the Potency in the assay on CP268 was 12 µM (active); with CP269, 10.7 µM (active); in the assay with DIV14 it was 3.38 µM (active); in the assay on DIV17, 3.79 µM (active); in the assay on DIV30, 5.36 µM (active); in the assay on FAB9, 8.91 µM (active). In addition, the Potency in the assay with HB3 is 2.82 µM (active); in the assay on ICS, 0.708 µM (active); in the assay with N140, 3.16 µM (active); with P93_24, 2.82 µM (active); in the assay on PAD, 3.98 µM (active).
With `COc1cc2c(cc1OC)C(c1ccccc1)CN(C)CC2` (stereo not given), the Potency entry with 3D7, in the assay with CP185, in the assay on CP238, in the assay on CP260, in the assay on CP262 and in the assay on CP266 was “inactive” throughout. Moreover, the Potency entry in the assay with DIV30, in the assay with FAB9, with HB3, in the assay with N140 and in the assay on PAD was “inactive” each time.
In the case of `CC(=O)NCCc1ccc(O)c(O)c1`, the Potency result in assay [1] is “inactive”.
Regarding `NCCCCNS(=O)(=O)c1cccc2c(Cl)cccc12`, the Potency entry in assay [1] is “inactive”.
As to `CC(C)(C)[C@]1(O)CCN2CC3c4ccccc4CCc4cccc(c43)[C@@H]2C1` (stereo not given in full), the Potency is 7.94 µM (active) in the assay with AA1029; 10.7 µM (active) with DIV14; 15.1 µM (active) in the assay with DIV17; 10 µM (active) in the assay with ICS; 11.2 µM (active) in the assay with P93_24. Moreover, the Potency result with CP329 was “inactive”.
Regarding `CCSC(N)=Nc1ccc(C(F)(F)F)cc1`, the Potency result in assay [1] is “inactive”.
Regarding `CCCC(=O)NCCc1c2n(c3ccc(OC)cc13)Cc1ccccc1-2`, the Potency result in assay [1] is “inactive”.
In the case of `COc1ccc(CCNC[C@@H](O)c2ccc(O)cc2)cc1OC`, the Potency entry in the assay on 3D7, in the assay on AA1029, in the assay on CP185, in the assay with CP238, with CP260 and in the assay on CP262 was “inactive” throughout. Moreover, the Potency entry in the assay on CP266, with CP268, in the assay with CP269, with CP329, in the assay on FAB9 and in the assay with HB3 was “inactive” in each case. Moreover, the Potency result in the assay with ICS, in the assay on N140, with P93_24 and with PAD was “inactive” each time.
As to `N=C1Sc2ccccc2C2=NCCCN12`, the Potency result in [1] is “inactive”.
Regarding `CN1C[C@H](C(=O)N[C@]2(C)O[C@@]3(O)C4CCCN4C(=O)[C@H](Cc4ccccc4)N3C2=O)C[C@@H]2c3cccc4[nH]cc(c34)C[C@H]21` (stereo not given in full), the Potency with 3D7 was 8.91 µM (active); in the assay with AA1029, 3.55 µM (active); in the assay with CP185 it was 7.94 µM (active); with CP238, 5.62 µM (active); in the assay on CP260 it was 2 µM (active); in the assay on FAB9, 10 µM (active). The Potency was 2.24 µM (active) in the assay on HB3; 0.1 µM (active) in the assay on ICS; 0.891 µM (active) in the assay on N140; 1.41 µM (active) in the assay on P93_24; 0.355 µM (active) in the assay on PAD.
